From the supplement of paper PMC4100887 come the findings set out here.

± gives the standard deviation of the averaged measurements.

Experiment [1] deals with IMR-90. Description: relative cell viability (ATPlite) vs untreated control (fraction); higher = less toxic. The following applies: 1 µM; 72 h. Background: Cellular ATP, detected with luciferase, serves as a proxy for viable cell number.
The test system of experiment [2] is K562. The description is as above. The following applies: 1 µM; 72 h.
The subject of experiment [3] is K562. The experiment can be described thus: relative cell viability (ATPlite) vs untreated control, with imatinib (fraction); higher = less toxic. The following applies: 1 µM; 72 h; imatinib 0.125 µM.

As to `COC(=O)[C@]1(O)C[C@@H]2O[C@@]1(C)n1c3ccccc3c3c4c(c5c6ccccc6n2c5c31)C(=O)NC4` [K-252a, Nocardiopsis sp.], the figures for the relative cell viability in experiment [1], in experiment [2] and in experiment [3] were 0.668 ± 0.06, 0.305 ± 0.26 and 0.363 ± 0.26, respectively.
As to `O=C1NC(=O)c2c1c1c3ccccc3n3c1c1c2c2ccccc2n1[C@H]1CC[C@@H]3O1`, the relative cell viability in experiment [1] was 1.04 ± 0.092; in experiment [2], 0.872 ± 0.058; in experiment [3], 0.797 ± 0.069.
For the molecule `CC(C)(C)c1cc(C=C(C#N)C#N)cc(Br)c1O`, the values for the relative cell viability in experiment [1], in experiment [2] and in experiment [3] were 0.962 ± 0.047, 1 ± 0.12 and 0.847 ± 0.017, respectively.
Take `NC(=NN=Cc1ccc(-c2cccc([N+](=O)[O-])c2)o1)N[N+](=O)[O-]` [ERK Inhibitor III]: the relative cell viability in experiment [1] was 1.01 ± 0.12; in experiment [2] it was 0.937 ± 0.079; in experiment [3] it was 0.775 ± 0.053.
As for `O=[N+]([O-])/C=C/c1ccc2c(c1)OCO2` [Syk Inhibitor III], the relative cell viability worked out at 0.932 ± 0.087 in experiment [1], 0.819 ± 0.063 in experiment [2] and 0.753 ± 0.033 in experiment [3].
In the case of `O=S(=O)(c1c(O)c(Cl)cc(Cl)c1Cl)c1c(O)c(Cl)cc(Cl)c1Cl` [p38 MAP Kinase Inhibitor IV], the relative cell viability in experiment [1] came out at 0.988 ± 0.073; in experiment [2], 0.813 ± 0.076; in experiment [3] it was 0.762 ± 0.026.
For `COc1ccc2c(c1)/C(=C/c1cnc[nH]1)C(=O)N2`, in that order: 1.31 ± 0.26, 0.907 ± 0.17 and 0.881 ± 0.08.
